According to PubChem BioAssay AID720518 (National Center for Advancing Translational Sciences (NCATS), 2013):
Records with an inconclusive call do not appear. A call without a number means that no potency is given here. Activity calls are given as the source filed them. Calls follow the shape of the full dose curve.

Experiment: qHTS for Inhibitors of Cell Surface uPA Generation: Wild-type Protective Antigen (WT-PrAg) Counterscreen for Cherry-picked Compounds
Settings: cells, WT protective antigen toxicity counterscreen; series mostly up to 115 µM

SMILES | Potency
Nc1ccc(S(=O)(=O)c2ccccc2)nc1 | inactive
COc1cc(/C=N/NC(=O)c2cc(-c3ccco3)nc3ccccc23)cc(OC)c1O | inactive
COc1cc(CCC(=O)OCC(=O)NCc2ccccc2)cc(OC)c1OC | inactive
COc1ccc([C@@H]2[C@@H]3C(=O)N(C(C)(C)C)C(=O)[C@@H]3[C@]3(C)C(=O)N(c4cccc(Cl)c4)C(=O)N23)cc1 | inactive
COc1ccc(C(C(=O)NC2CCCC2)N(C(=O)c2ccoc2C)c2ccc(C)c(C)c2)cc1 (stereo not given) | inactive
Cc1nc(NC(=O)CSc2nnc(C3CC3)n2C)sc1C(=O)N(C)C | inactive
COc1cc(CN2CCN(c3ncccn3)CC2)cc(OC)c1 | inactive
Cc1ccc(-n2cccc2C(=O)NS(=O)(=O)c2ccc(C)cc2)cc1 | inactive
COc1ccc(NC(=O)c2nn(C)c3c2CS(=O)(=O)c2ccccc2-3)cc1 | inactive
O=C(NC1CCCC1)c1nc2c(nnn2Cc2ccccc2Cl)c(=O)[nH]1 | inactive
CS/C(=C\[N+](=O)[O-])Nc1ccccc1 | inactive
Cc1[nH]c2ccccc2c1C(=O)COC(=O)c1cccc(S(=O)(=O)N2CCCCC2)c1 | inactive
COc1ccc(N2CCN(S(=O)(=O)c3ccc4c(c3)NC(=O)CS4)CC2)cc1 | inactive
CCCn1nnc(NC(=S)NC(=O)c2ccccc2OC)n1 | inactive
CCCCn1c(N)c(N(CCC(C)C)C(=O)c2sc3nc4n(c(=O)c3c2C)CCC4)c(=O)[nH]c1=O | inactive
CCCOC(=O)CSC1=C(C#N)C(c2ccccc2Cl)CC(=O)N1 (stereo not given) | inactive
COc1ccccc1N1CCN(CC(=O)c2c(C)[nH]c3ccccc23)CC1 | inactive
CN(C)C(=S)Nc1ccc(S(=O)(=O)N2CCCCC2)cc1 | inactive
CC1CN(C(=O)CCC(=O)NCc2ccccc2)c2ccccc2S1 (stereo not given) | inactive
O=C(Nn1cnnc1)c1ccc(Cl)cc1 | inactive

SMILES | Potency
N/C(=N/OC(=O)c1ccccc1F)c1nonc1N | inactive
Cc1ccc(S(=O)(=O)N2CCC(C)CC2)cc1 | inactive
NC(=O)C1CCN(C(=O)c2cccc3ccccc23)CC1 | inactive
CC(=O)Oc1ccccc1C(=O)Nc1ccccc1C(=O)N1CCCC1 | inactive
COc1ccc(NC(=O)CC(C)CC(=O)NCc2ccccc2)c(OC)c1 (stereo not given) | inactive
O=C(C1CCN(c2nnc(N3CCCC3=O)s2)CC1)N1CCN(c2cccc(C(F)(F)F)c2)CC1 | inactive
O=P1(NCCCl)OCCCN1CCCl (stereo not given) | inactive
COc1cc(CN2CCN(S(=O)(=O)c3ccccc3)CC2)cc(OC)c1OC | inactive
O=S(=O)(/N=C(/c1ccccc1)N1CCOCC1)c1ccc(F)cc1F | inactive
CCOCCCn1c(SCC(=O)Nc2oc(C)c3c(C)n[nH]c(=O)c23)nc2ccccc2c1=O | inactive
CC1Cc2nc(SCC(=O)Nc3ccc4c(c3)OCO4)n(-c3ccc(F)cc3)c(=O)c2S1 (stereo not given) | inactive
CCC(C)Sc1nnc(NS(=O)(=O)Cc2ccccc2)s1 (stereo not given) | inactive
CCCOc1ccc(S(=O)(=O)NNC(=O)c2cc3ccccc3o2)cc1 | inactive
O=C(Nc1cccc(NC(=O)c2ccc(F)cc2)c1)c1ccc(F)cc1 | inactive
CC(C)Cn1cnc2c(N)nc3ccccc3c21 | inactive
Cc1ccc(N2C(=O)CC(N3CCN/C3=C3\CC/C(=C\c4ccccc4)C3=O)C2=O)cc1 (stereo not given) | inactive
Cn1cnc([N+](=O)[O-])c1Sc1ccc(Br)cc1 | inactive
CCOc1ccc(NS(=O)(=O)c2ccc(C(=O)N3CCC3)cc2)cc1 | inactive
O=C(Cc1ccc(Cl)cc1)c1c[nH]c(C(=O)NCCCn2ccnc2)c1 | inactive
CC1CC(C)CN(CCCNC(=O)CN2C(=O)CSc3ccc(S(=O)(=O)N4CCOCC4)cc32)C1 (stereo not given) | inactive
